Inconclusive results are not listed. Unmarked numbers belong to inactive results. Active and inactive are the calls of the source. Unless noted, calls follow the shape of the full dose curve.
test system: not listed separately; experiment: qHTS assay to identify small molecule agonists or antagonists of the thyroid stimulating hormone receptor (TSHR) signaling pathway - wild type cell line counter screen (AID 1259384); settings: HEK293 wild type, cAMP HTRF counter-screen; series mostly up to 92.4 µM; cAMP activity change: at the top concentration
Method in brief: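 Wild-type HEK293 cells were plated 18 h at 37 C/5% CO2, pin-dosed with compound plus Ro20-1724 medium, held 30 min at room temperature, then given cAMP-d2 and anti-cAMP-cryptate; fluorescence was read after 1 h. Fifteen concentrations, triplicate.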
% is scaled to controls: 0 for no effect and ±100 for the full control effect.

| SMILES | cAMP activity change |
| --- | --- |
| CC1OC(=O)C(C)OC1=O (stereo not given) | 1.31% |
| CC(C)Cc1ccc(C(C)C(=O)OCc2ccccn2)cc1 (stereo not given) | -1.24% [at 42.5 µM, hits give high values] |
| CCOc1ccc(O)cc1 | 5.86% |
| CN1C[C@H]2c3ccccc3Oc3ccc(Cl)cc3[C@@H]2C1 | 5.67% [at 42.5 µM, hits give high values] |
| CC1CCC(=O)C1=O (stereo not given) | -0.386% |
| O=C(O)c1ccco1 | -2.69% |
| CN1Cc2cc(C(=O)N3CCC(C4CCNCC4)CC3)ccc2NC(CC(=O)O)C1=O (stereo not given) | 4.71% [at 42.5 µM, hits give high values] |
| CCOc1ccc(N)c([N+](=O)[O-])c1 | -1.1% |
| Nc1ccc([N+](=O)[O-])c(C(F)(F)F)c1 | -6.76% [at 42.5 µM, hits give high values] |
| CCCCCCCCCCO[C@@H]1O[C@H](CO)[C@@H](O)[C@H](O)[C@H]1O | 5.9% |
| O=P(O)(OCc1ccccc1)OCc1ccccc1 | -1.7% |
| Brc1c2ccccc2c(Br)c2ccccc12 | 1.89% [at 8.39 µM, hits give high values] |
| Brc1c2ccccc2cc2ccccc12 | 1.25% |
| O=C(OCCc1ccccc1)c1ccccc1 | -0.412% |
| COc1ccc(C(=O)c2ccc(OC)cc2O)c(O)c1 | 2.93% |
| c1ccc(C(O[C@H]2CCCN(CCc3ccc4c(c3)OCO4)C2)c2ccccc2)cc1 | -7.82% [at 42.5 µM, hits give high values] |
| C[C@@H]1C[C@H]2[C@@H]3CCC4=CC(=O)C=C[C@]4(C)[C@@]3(F)[C@@H](O)C[C@]2(C)[C@@]1(O)C(=O)COC(=O)c1ccncc1 | -0.846% [at 42.5 µM, hits give high values] |
| CCCCCCCCCOS(=O)(=O)O | 2.53% |
| C/C=C(/C(=C/C)c1ccc(OC(C)=O)cc1)c1ccc(OC(C)=O)cc1 | -2.36% [at 42.5 µM, hits give high values] |
| ClCCOCCOCCCl | 1.83% |
| COC(C)OC | 0.0417% |
| Cc1oc(-c2ccccc2)nc1CCOc1cccc2c1ccn2CCC(=O)O | 0.961% |
| C[N+](C)(C)CCOC(=O)CCC(=O)OCC[N+](C)(C)C | -10.4% [at 42.5 µM, hits give high values] |
| CCCC(=O)Nc1ccc(O)c(C(C)=O)c1 | -2.7% [at 42.5 µM, hits give high values] |
| CCCCc1nc2cccnc2n1Cc1ccc(-c2ccccc2-c2nnn[nH]2)cc1 | 2.39% |
| c1cc(CCCc2ccncc2)ccn1 | 8.4% |
| Cc1cc(C(=O)O)ccc1[N+](=O)[O-] | -3.32% |
| CN(C)c1ccc(CCO)cc1 | -3.53% |

biological target: Thyrotropin receptor (Homo sapiens) (UniProt P16473); experiment: qHTS assay to identify small molecule antagonists of the thyroid stimulating hormone receptor (TSHR) signaling pathway (AID 1259385); settings: TSHR-HEK293 cAMP HTRF, TSH-stimulated antagonist mode; series mostly up to 92.4 µM; activity change, negative = inhibition: at the top concentration; also: nearly all actives have a fitted effect of over 20% in size
Sequence (P16473 whole entry, looked up): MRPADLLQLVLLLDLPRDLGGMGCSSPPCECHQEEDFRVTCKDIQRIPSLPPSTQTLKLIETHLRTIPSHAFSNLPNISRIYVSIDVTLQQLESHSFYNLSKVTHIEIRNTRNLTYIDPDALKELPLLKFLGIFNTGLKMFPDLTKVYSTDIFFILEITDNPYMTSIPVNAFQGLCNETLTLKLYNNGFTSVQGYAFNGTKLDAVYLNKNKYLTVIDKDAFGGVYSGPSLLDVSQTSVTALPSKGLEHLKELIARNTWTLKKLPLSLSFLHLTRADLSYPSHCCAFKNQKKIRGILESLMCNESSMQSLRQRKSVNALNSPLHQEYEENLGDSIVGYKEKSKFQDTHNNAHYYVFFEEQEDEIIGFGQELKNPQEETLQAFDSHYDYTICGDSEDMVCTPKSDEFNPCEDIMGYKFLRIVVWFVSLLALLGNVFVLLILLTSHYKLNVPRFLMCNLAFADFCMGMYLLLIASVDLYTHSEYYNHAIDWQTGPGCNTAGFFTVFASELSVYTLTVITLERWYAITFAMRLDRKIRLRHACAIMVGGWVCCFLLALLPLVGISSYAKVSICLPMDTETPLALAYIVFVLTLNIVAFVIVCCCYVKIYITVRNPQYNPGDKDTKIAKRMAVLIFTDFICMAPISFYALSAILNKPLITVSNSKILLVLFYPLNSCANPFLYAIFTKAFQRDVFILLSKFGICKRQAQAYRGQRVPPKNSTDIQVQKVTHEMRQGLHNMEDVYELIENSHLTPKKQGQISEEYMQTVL
Method in brief: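 TSHR-HEK293 cells were plated and held 18 h at 37C/5% CO2, then given compound plus Ro20-1724 and stimulated with TSH at 1.5 ng/mL final. After 30 min at room temperature, cAMP was detected with cAMP-d2/anti-cAMP-cryptate (1 h) by fluorescence.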

| SMILES | activity change, negative = inhibition |
| --- | --- |
| CC1OC(=O)C(C)OC1=O (stereo not given) | -1.57% |
| CCOc1ccc(O)cc1 | 7.18% |
| CN1C[C@H]2c3ccccc3Oc3ccc(Cl)cc3[C@@H]2C1 | 3.4% [at 42.5 µM] |
| CC1CCC(=O)C1=O (stereo not given) | -2.12% |
| O=C(O)c1ccco1 | 0.64% |
| CN1Cc2cc(C(=O)N3CCC(C4CCNCC4)CC3)ccc2NC(CC(=O)O)C1=O (stereo not given) | 1.62% [at 42.5 µM] |
| CCOc1ccc(N)c([N+](=O)[O-])c1 | -1.34% |
| Nc1ccc([N+](=O)[O-])c(C(F)(F)F)c1 | 0.142% [at 42.5 µM] |
| CCCCCCCCCCO[C@@H]1O[C@H](CO)[C@@H](O)[C@H](O)[C@H]1O | 3.63% |
| O=P(O)(OCc1ccccc1)OCc1ccccc1 | 1.17% |
| Brc1c2ccccc2c(Br)c2ccccc12 | -6.18% [at 8.39 µM] |
| O=C(OCCc1ccccc1)c1ccccc1 | -9.26% |
| COc1ccc(C(=O)c2ccc(OC)cc2O)c(O)c1 | -3.19% |
| c1ccc(C(O[C@H]2CCCN(CCc3ccc4c(c3)OCO4)C2)c2ccccc2)cc1 | -1.8% [at 42.5 µM] |
| CCCCCCCCCOS(=O)(=O)O | 0.495% |
| C/C=C(/C(=C/C)c1ccc(OC(C)=O)cc1)c1ccc(OC(C)=O)cc1 | -2.11% [at 42.5 µM] |
| ClCCOCCOCCCl | 2.01% |
| COC(C)OC | 0.948% |
| Cc1oc(-c2ccccc2)nc1CCOc1cccc2c1ccn2CCC(=O)O | -0.0546% |
| C[N+](C)(C)CCOC(=O)CCC(=O)OCC[N+](C)(C)C | -0.193% [at 42.5 µM] |
| CCCC(=O)Nc1ccc(O)c(C(C)=O)c1 | 1.18% [at 42.5 µM] |
| CCCCc1nc2cccnc2n1Cc1ccc(-c2ccccc2-c2nnn[nH]2)cc1 | 0.163% |
| c1cc(CCCc2ccncc2)ccn1 | 0.347% |
| Cc1cc(C(=O)O)ccc1[N+](=O)[O-] | -1.65% |
| CN(C)c1ccc(CCO)cc1 | -3.22% |

test system: not listed separately; experiment: qHTS assay to identify small molecule agonists of the estrogen receptor alpha (ER-alpha) signaling pathway in the presence of an antagonist - cell viability counter screen (AID 1259386; active = well fitted cell-killing curve with a large enough effect in the repeat runs;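 also: cells exposed to compounds for 22 h at 37 °C before the viability read; nearly all actives have a fitted effect of over 30% in size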; also: potency is read from the fitted curve at half-maximal effect); settings: VM7Luc4E2 viability, CellTiter-Fluor fluorescence, 22 h; series mostly up to 92.4 µM; activity change, negative = cytotoxicity: at the top concentration
Method in brief: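 Using estrogen-depleted VM7Luc4E2 cells, the 15-concentration compound series was applied together with 10.0nM ICI-182,780 and incubated 22hr at 37C/5% CO2. Cell viability was then scored by CellTiter-Fluor.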

| SMILES | activity change, negative = cytotoxicity | Potency |
| --- | --- | --- |
| CC1OC(=O)C(C)OC1=O (stereo not given) | 0.693% |  |
| CC(C)Cc1ccc(C(C)C(=O)OCc2ccccn2)cc1 (stereo not given) | 0.27% [at 42.5 µM] |  |
| CCOc1ccc(O)cc1 | 0.181% |  |
| CN1C[C@H]2c3ccccc3Oc3ccc(Cl)cc3[C@@H]2C1 | 1.33% [at 42.5 µM] |  |
| CC(=O)c1cccc([N+](=O)[O-])c1 | 0.103% |  |
| CC1CCC(=O)C1=O (stereo not given) | 0.037% |  |
| O=C(O)c1ccco1 | 3.19% |  |
| CN1Cc2cc(C(=O)N3CCC(C4CCNCC4)CC3)ccc2NC(CC(=O)O)C1=O (stereo not given) | 2.53% [at 42.5 µM] |  |
| CCCCCCCCCCO[C@@H]1O[C@H](CO)[C@@H](O)[C@H](O)[C@H]1O | 1.34% |  |
| O=P(O)(OCc1ccccc1)OCc1ccccc1 | 0.0074% |  |
| C=CC1CC2C=CC1C2 (stereo not given) | 1.33% |  |
| Brc1c2ccccc2c(Br)c2ccccc12 | 2.81% [at 8.39 µM] |  |
| Brc1c2ccccc2cc2ccccc12 | 0.964% |  |
| O=C(OCCc1ccccc1)c1ccccc1 | 1.71% |  |
| CCC(CC)Nc1ccc(C)c(C)c1 | 0.492% |  |
| COc1ccc(C(=O)c2ccc(OC)cc2O)c(O)c1 | -0.455% |  |

| SMILES | activity change, negative = cytotoxicity | Potency |
| --- | --- | --- |
| c1ccc(C(O[C@H]2CCCN(CCc3ccc4c(c3)OCO4)C2)c2ccccc2)cc1 | -4.81% [at 42.5 µM] |  |
| C[C@@H]1C[C@H]2[C@@H]3CCC4=CC(=O)C=C[C@]4(C)[C@@]3(F)[C@@H](O)C[C@]2(C)[C@@]1(O)C(=O)COC(=O)c1ccncc1 | 1.19% [at 42.5 µM] |  |
| CCCCCCCCCOS(=O)(=O)O | 6.64% |  |
| C/C=C(/C(=C/C)c1ccc(OC(C)=O)cc1)c1ccc(OC(C)=O)cc1 | 3.03% [at 42.5 µM] |  |
| ClCCOCCOCCCl | 5.46% |  |
| O=C1CCC(=O)O1 | -0.748% |  |
| C=C1[C@H]2CC[C@@H]3[C@H]2C(C)(C)CCC[C@]13C | 0.739% |  |
| COC(C)OC | 3.33% |  |
| Cc1oc(-c2ccccc2)nc1CCOc1cccc2c1ccn2CCC(=O)O |  | 19.3 µM (active) |
| C[N+](C)(C)CCOC(=O)CCC(=O)OCC[N+](C)(C)C | 0.595% [at 42.5 µM] |  |
| CCCC(=O)Nc1ccc(O)c(C(C)=O)c1 | 3.87% [at 42.5 µM] |  |
| CC1=CC=C(C(C)C)CC1 | 1.08% |  |
| C=CCOc1ccccc1OCC(O)CNC(C)C (stereo not given) | -4.46% [at 42.5 µM] |  |
| c1cc(CCCc2ccncc2)ccn1 | 0.613% |  |
| Cc1cc(C(=O)O)ccc1[N+](=O)[O-] | 8.82% |  |
| CN(C)c1ccc(CCO)cc1 | 0.288% |  |

Source: PubChem BioAssay (Tox21)
